Assay results from PubChem BioAssay (NCATS).
Records with an inconclusive call do not appear. Activity calls are given as the source filed them. Unless noted, the call rests on the fitted dose curve; in most records, active means well fitted curve in the direction sought with a large enough effect; inconclusive means small, poorly fitted or top-dose-only effect, or another doubt; inactive means no such curve, though single readings can be large; an effect the other way counts as inactive or inconclusive.

Legend:
[1] = S16 Schwann cell PMP22 intronic element firefly luciferase assay (AID 624032); further: nearly all actives have a fitted effect of over 30% in size; further: potency means the concentration at half of the fitted maximal effect
In short: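 Rat S16 Schwann cells stably carrying a PMP22 intronic element-driven Fluc reporter were seeded overnight, then exposed to compounds for 24 h at 37 °C. Luminescence was normalized to PTC124 (positive control) and DMSO (0% activity).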

DFO2036 = experiment: qHTS profiling for inhibitors of Plasmodium falciparum proliferation (AID 504749); further: nearly all actives have a fitted effect of over 60% in size; further: potency means the concentration at half of the fitted maximal effect; details: P. falciparum in erythrocytes, SYBR Green DNA, 72 h; series mostly up to 28.7 µM
In short: (§1)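 Parasite proliferation within erythrocytes, 72 h exposure. Endpoint: SYBR Green I fluorescence after overnight lysis at room temperature. Controls: 0.29 uM artemisinin, DMSO.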

DIV14 = experiment: as above; details: P. falciparum in erythrocytes, SYBR Green DNA, 72 h; series mostly up to 28.7 µM
In short: as §1

ICS = experiment: as above; details: P. falciparum in erythrocytes, SYBR Green DNA, 72 h; series mostly up to 28.7 µM
In short: as §1

W2 = experiment: as above; details: P. falciparum in erythrocytes, SYBR Green DNA, 72 h; series mostly up to 28.7 µM
In short: as §1

[2] = molecular target: Ubiquitin carboxyl-terminal hydrolase 1 (Homo sapiens) (UniProt O94782); experiment: Inhibitors of USP1/UAF1: Pilot qHTS (AID 504865); further: nearly all actives have a fitted effect of over 35% in size; further: potency means the concentration at half of the fitted maximal effect
In short: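 Enzyme-free wells gave the negative control, while test wells held 1nM USP1/UAF1 preincubated with compound for 15 min at room temperature. Ub-Rho at 150nM final started the reaction, and fluorescence at 480/540 nm was recorded kinetically.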

[3] = molecular target: Cytochrome P450 3A4 (Homo sapiens) (UniProt P08684); experiment: qHTS Assay for Inhibitors and Substrates of Cytochrome P450 3A4 (AID 884); further: nearly all actives have a fitted effect of over 50% in size; further: potency means the concentration at half of the fitted maximal effect
In short: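 20 nM human CYP3A4 with 25 uM Luciferin-PPXE (at KM) in 200 mM KPO4, preincubated 10 min with compound; NADPH regeneration started a 60 min RT reaction. Luciferin detected by luminescence, normalized to 57 uM ketoconazole as full inhibition.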

[4] = Confirmation and Secondary Assay for Modulators of Hemoglobin Beta Chain Splicing at IVS2 654 locus (AID 910);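 further: per-well total GFP intensity by laser scanning cytometry after 2-day treatment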
In short: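 HeLa cells stably carrying EGFP interrupted by mutant beta-globin IVS2-654 intron (CMV-driven) were treated with compound for 2 days at 37C; corrected splicing was scored as total peak GFP intensity per well (488 nm excitation, 500-520 nm emission).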

[5] = Confirmation and Secondary Assay for Modulators of Hemoglobin Beta Chain Splicing at IVS2 705 locus (AID 930);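 further: HeLa cells stably expressing the EGFP-705 splicing reporter; GFP fluorescence per well restored by corrected splicing of the IVS2-705 intron in EGFP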
In short: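 Assay measures total GFP intensity per well in HeLa EGFP-705 cells after 2 days with compound; mis-splicing normally truncates EGFP, so fluorescence indicates corrected splicing.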

[6] = molecular target: Mitogen-activated protein kinase 10 (Mus musculus) (UniProt Q61831); experiment: JNK3 AlphaScreen Assay (AID 530; active means well fitted curve in either direction with a large enough effect, not every such curve was filed as active;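 further: kinase came from lysate of stimulated human HepG2 cells; signal reports phosphorylation of biotinylated GST-cJun 1-79 at Ser73 with 10 µM ATP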)
In short: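 Inhibitors reduce antibody binding to phosphorylated biotin-cJun, lowering AlphaScreen luminescence. Lysates from HepG2 cells pre-activated by IL-1beta plus TNF-alpha supplied JNK3; compounds were titrated.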

Measured: Potency

Ubiquitin carboxyl-terminal hydrolase 1 (Homo sapiens), sequence (O94782 whole entry, looked up): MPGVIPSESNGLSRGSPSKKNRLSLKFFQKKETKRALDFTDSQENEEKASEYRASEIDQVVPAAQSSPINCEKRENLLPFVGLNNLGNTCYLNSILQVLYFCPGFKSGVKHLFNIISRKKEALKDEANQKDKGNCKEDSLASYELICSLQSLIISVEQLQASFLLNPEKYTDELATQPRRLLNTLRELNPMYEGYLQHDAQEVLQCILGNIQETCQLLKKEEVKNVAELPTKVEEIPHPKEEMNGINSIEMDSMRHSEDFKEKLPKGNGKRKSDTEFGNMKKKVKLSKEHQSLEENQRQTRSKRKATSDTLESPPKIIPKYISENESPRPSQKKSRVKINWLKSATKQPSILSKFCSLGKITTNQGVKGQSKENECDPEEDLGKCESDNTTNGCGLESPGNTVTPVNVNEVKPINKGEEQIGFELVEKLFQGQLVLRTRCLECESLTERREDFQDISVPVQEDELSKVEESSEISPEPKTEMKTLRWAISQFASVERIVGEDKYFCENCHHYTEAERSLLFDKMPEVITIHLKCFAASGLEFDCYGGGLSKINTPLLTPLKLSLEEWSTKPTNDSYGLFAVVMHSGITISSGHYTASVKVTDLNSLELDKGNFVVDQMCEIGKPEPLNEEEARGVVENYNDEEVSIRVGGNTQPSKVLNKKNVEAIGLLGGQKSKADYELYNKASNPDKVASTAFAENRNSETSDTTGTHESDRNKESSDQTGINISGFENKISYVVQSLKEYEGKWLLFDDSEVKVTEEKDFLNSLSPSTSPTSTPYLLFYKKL
Cytochrome P450 3A4 (Homo sapiens), sequence (P08684 whole entry, looked up): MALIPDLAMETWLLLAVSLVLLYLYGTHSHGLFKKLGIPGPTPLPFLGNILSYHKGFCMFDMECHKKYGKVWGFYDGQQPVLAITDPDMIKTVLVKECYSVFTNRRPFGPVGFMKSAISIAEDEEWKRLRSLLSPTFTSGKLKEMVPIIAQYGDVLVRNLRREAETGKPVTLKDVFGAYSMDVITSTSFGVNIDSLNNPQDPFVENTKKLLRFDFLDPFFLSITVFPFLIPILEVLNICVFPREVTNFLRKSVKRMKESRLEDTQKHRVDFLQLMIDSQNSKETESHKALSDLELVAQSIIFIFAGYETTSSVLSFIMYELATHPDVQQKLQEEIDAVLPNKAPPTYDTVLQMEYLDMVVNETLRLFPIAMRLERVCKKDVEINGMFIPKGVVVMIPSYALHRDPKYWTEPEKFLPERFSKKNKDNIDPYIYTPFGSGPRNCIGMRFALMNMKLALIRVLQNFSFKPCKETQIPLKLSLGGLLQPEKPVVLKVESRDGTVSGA

CC1(C(=O)O)CCC2(C)CCC3(C)C(=CC(=O)C4C5(C)CCC(O)C(C)(C)C5CCC43C)C2C1 (centres undefined)
inactive: [1] | DFO2036 | DIV14 | ICS | W2

CCN(CC)CC(=O)Nc1c(C)cc(C)cc1C
inactive: [2] | [1] | DIV14 | ICS

Cc1ccc(/C=C2/C(=O)C3(C)CCC2C3(C)C)cc1 (centres undefined)
inactive: [1] | DFO2036 | DIV14 | ICS

CCCCC(=O)OCC(=O)[C@]1(O)Cc2c(O)c3c(c(O)c2[C@H](OC2CC(NC(=O)C(F)(F)F)C(O)C(C)O2)C1)C(=O)c1c(OC)cccc1C3=O (some centres undefined)
active: [1] 0.721 µM | DIV14 1.69 µM | ICS 0.794 µM | W2 1.51 µM

Cc1ccccc1N1C(=O)c2cc(N)ccc2N/C1=C\F
inactive: [1] | DFO2036

Cc1ccc(Nc2ncccc2C(=O)O)cc1C
inactive: [2] | [1] | DIV14 | ICS | W2

NC(=O)OC[C@@H]1[C@H](NC(=O)/C(=N/OCC(=O)O)c2csc(N)n2)C(=O)N1S(=O)(=O)O
inactive: [2] | [1] | DFO2036 | DIV14 | ICS

CCCC(=O)O[C@]1(C(=O)COC(C)=O)CC[C@H]2C3C[C@H](F)C4=CC(=O)C=CC4(C)[C@@]3(F)[C@@H](O)CC21C (some centres undefined)
inactive: [1] | DFO2036

CC1C(=O)C(=O)C=CN1C (centres undefined)
inactive: [2] | [1] | DIV14 | ICS | W2

CN(C)CC/C=C1\c2ccccc2COc2ccc(CC(=O)O)cc21
inactive: [2] | [1] | DFO2036 | DIV14 | ICS

OCC1OC(O)C(O)C(O)C1O (centres undefined)
inactive: [1] | ICS

OCC(CO)NC1C[C@](O)(CO)[C@@H](O)[C@H](O)[C@H]1O (some centres undefined)
inactive: [2] | [1] | DFO2036 | DIV14 | ICS | W2

CCCCCCCCCCCCCCCC(=O)OCC(COP(=O)(O)OCC[N+](C)(C)C)OC(=O)CCCCCCCCCCCCCCC (centres undefined)
inactive: [2] | [1] | DIV14 | ICS | W2

NC(=O)C1CC2(NC(=O)NC2=O)c2cc(F)ccc2O1 (centres undefined)
inactive: [1] | DFO2036 | ICS | W2

C=C(NCc1ccccc1)c1ccccc1O
inactive: [2] | [1] | DIV14 | ICS | W2

Nc1nc(F)nc2c1ncn2[C@@H]1O[C@H](CO)[C@@H](O)[C@H]1O
inactive: [1] | DFO2036 | DIV14 | ICS | W2

COC1CC2CCC(C)[C@](O)(O2)C(=O)C(=O)N2CCCCC2C(=O)OC(C(C)CC2CCC(O)C(OC)C2)CC(=O)C(C)/C=C(/C)C(O)C(OC)C(=O)C(C)CC(C)C=CC=C/C=C\1C (some centres undefined)
active: DFO2036 1.41 µM | DIV14 1.51 µM | ICS 0.891 µM | W2 0.675 µM

O=C(O)C(O)c1ccccc1 (centres undefined)
inactive: [2] | [1] | DIV14 | ICS | W2

C/C1=C2/[N-]C(C(CC(N)=O)[C@@]2(C)CCC(=O)NCC(C)OP(=O)([O-])O[C@H]2[C@@H](O)[C@@H](n3cnc4cc(C)c(C)cc43)O[C@@H]2CO)[C@]2(C)N=C(/C(C)=C3N=C(/C=C4N=C1C(CCC(N)=O)C\4(C)C)[C@@H](CCC(N)=O)[C@]\3(C)CC(N)=O)[C@@H](CCC(N)=O)[C@]2(C)CC(N)=O.CC(=O)O.[Co] (some centres undefined)
inactive: DIV14 | ICS
active: [1] 2.56 µM | W2 0.601 µM

NCCCCC(N)C(=O)O (centres undefined)
inactive: [2] | [1] | DFO2036 | DIV14 | ICS | W2

CC(=O)N1CC(O)CC1C(=O)O (centres undefined)
inactive: [2] | [1] | DFO2036 | DIV14 | ICS | W2

C/C(=C(/CCO)SS/C(CCO)=C(\C)N(C=O)Cc1cnc(C)nc1N)N(C=O)Cc1cnc(C)nc1N
inactive: [2] | [1] | DFO2036 | DIV14 | ICS | W2

CC[C@H](C)[C@H]1O[C@]2(CC[C@@H]1C)C[C@@H]1C[C@@H](C/C=C(\C)[C@H](O[C@@H]3C[C@H](OC)[C@H](O[C@@H]4C[C@H](OC)[C@@H](O)[C@H](C)O4)[C@H](C)O3)[C@@H](C)/C=C/C=C3\CO[C@@H]4[C@H](O)C(C)=C[C@@H](C(=O)O1)[C@]34O)O2
active: [1] 9.07 µM | DIV14 1.69 µM | ICS 1.26 µM | W2 1.69 µM

CC(C)C[C@@H](NC(=O)[C@@H](Cc1ccccc1)NC(=O)c1cnccn1)B(O)O
active: [1] 0.0051 µM | DIV14 0.601 µM | ICS 0.0447 µM | W2 0.0601 µM

O=C1NC(=O)C2C3C=CC(C3)C12 (centres undefined)
inactive: [1] | DIV14 | ICS | W2

C=C1C(n2cnc3c(=O)[nH]c(N)nc32)C[C@H](O)[C@H]1CO (some centres undefined)
inactive: [2] | [1] | DFO2036

O=C(O)Cc1sc(-c2ccc(Cl)cc2)nc1-c1ccccc1
inactive: [2] | [1] | DFO2036 | DIV14 | ICS | W2

C[N+]12CCCC[C@@H]1CCC(=C(c1cccs1)c1cccs1)C2 (some centres undefined)
active: DFO2036 10 µM | DIV14 6.75 µM | W2 13.5 µM
inactive: [2]

C[C@@H]1CC2C3CCC4=CC(=O)C=C[C@]4(C)[C@@]3(F)[C@@H](O)C[C@]2(C)[C@@]1(O)C(=O)COC(=O)c1cccc(S(=O)(=O)O)c1 (some centres undefined)
inactive: [1] | DIV14 | ICS | W2

CO/N=C(/C(=O)N[C@@H]1C(=O)N2C(C(=O)O)=C(CSc3nnnn3C)CS[C@H]12)c1csc(N)n1
inactive: [2] | [1] | DIV14 | ICS | W2

CCC(C(=O)C(C)C(O)C(C)CCc1ccc(C)c(O)c1C(=O)O)C1OC(CC)(C2CC[C@@](O)(CC)C(C)O2)CC1C (some centres undefined)
inactive: [4] | [5]
active: [3] 20 µM | [1] 1.81 µM | DFO2036 1 µM | DIV14 0.953 µM | ICS 0.631 µM | W2 0.675 µM

COc1cc(/C=C2\CCC/C(=C\c3ccc(O)c(OC)c3)C2=O)ccc1O
active: DIV14 6.75 µM | ICS 3.16 µM | W2 9.53 µM

OC[C@@H](O)C(O[C@@H]1O[C@@H](CO)[C@H](O)[C@H](O)[C@H]1O)[C@H](O)[C@@H](O)CO (some centres undefined)
inactive: [2] | [1] | DFO2036 | DIV14 | ICS | W2

COC(=O)C1C2CC3c4[nH]c5cc(OC)ccc5c4CCN3CC2CC(OC)C1OC (centres undefined)
inactive: [1] | DFO2036 | ICS

CC(=O)O[C@]1(C(C)=O)CCC2C3CCC4=CC(=O)CCC4(C)C3(F)C(O)CC21C (some centres undefined)
inactive: [2] | [1] | DFO2036 | DIV14

CCCCCOC(=O)Nc1nc(=O)n(C2O[C@H](C)[C@@H](O)[C@@H]2O)cc1F (some centres undefined)
inactive: [1] | DFO2036 | DIV14 | ICS

CC1(C)O[C@@H]2C[C@H]3[C@@H]4CCC5=CC(=O)C=C[C@]5(C)[C@H]4C(O)C[C@]3(C)[C@]2(C(=O)CO)O1 (some centres undefined)
inactive: [2] | [1] | DIV14

CCCSS/C(CCO)=C(/C)N(C=O)Cc1cnc(C)nc1N
active: [1] 10.2 µM
inactive: [2] | DFO2036 | DIV14 | W2

C[C@]12CC[C@@H]3c4ccc(O)cc4C[C@@H](CCCCCCCCCS(=O)CCCC(F)(F)C(F)(F)F)C3[C@@H]1CC[C@@H]2O (some centres undefined)
active: DFO2036 11.2 µM | DIV14 3.01 µM | ICS 2 µM | W2 6.75 µM

CC(=O)CC(c1ccccc1)C1C(=O)Oc2ccccc2C1=O (centres undefined)
inactive: [2] | [1] | DFO2036 | DIV14 | ICS | W2

CC(=O)OC1C([N+]2(C)CCCCC2)C[C@H]2C3CC[C@H]4C[C@H](OC(C)=O)C([N+]5(C)CCCCC5)CC4(C)C3CCC12C (some centres undefined)
inactive: [1] | ICS

CC(=O)C1(O)Cc2c(O)c3c(c(O)c2C(OC2CC(N)C(O)C(C)O2)C1)C(=O)c1c(O)cccc1C3=O (centres undefined)
active: DFO2036 7.94 µM | DIV14 5.36 µM | ICS 3.55 µM | W2 4.26 µM

C=C(CC[C@@H](C)[C@H]1CCC2[C@]1(C)CC[C@]13C[C@@]14CCC(OC(=O)/C=C/c1ccc(O)c(OC)c1)C(C)(C)[C@@H]4CC[C@@]23C)C(C)C (some centres undefined)
inactive: [2] | [1] | DFO2036 | DIV14 | ICS | W2

C[C@]12C=CC(=O)N[C@@H]1CC[C@@H]1C2CC[C@]2(C)C(C(=O)Nc3cc(C(F)(F)F)ccc3C(F)(F)F)CC[C@@H]12 (some centres undefined)
inactive: DFO2036
active: ICS 3.16 µM | W2 1.51 µM

Cc1c(C)c2c(c(C)c1O)CCC(C)(CCCC(C)CCCC(C)CCCC(C)C)O2 (centres undefined)
not listed: ICS | [2] | [6]
inactive: all other assays above

Cc1cc2nc3c(=O)[nH]c(=O)nc-3n(CC(O)C(O)C(O)COP(=O)(O)O)c2cc1C (centres undefined)
active: [2] 31.6 µM
inactive: ICS

Clc1ccc(CS[C@@H](Cn2ccnc2)c2ccc(Cl)cc2Cl)cc1
inactive: [6] | [1]
active: DFO2036 3.16 µM | DIV14 5.1 µM | ICS 0.891 µM | W2 1.02 µM
